The values below come from ChEMBL document CHEMBL1961873, “Compounds: GSK PKIS; Assays: Nanosyn kinase panel” (2012).

As a reminder, the inhibition is the change of the read-out against control, counted positive when it falls.

The target of assay [1] is Tyrosine-protein kinase SYK (Homo sapiens) (UniProt P43405). To be noted: at 1 µM.
Assay [2] has as its target T1, Tyrosine-protein kinase Tec (Homo sapiens) (UniProt P42680).
T1 sequence (whole entry): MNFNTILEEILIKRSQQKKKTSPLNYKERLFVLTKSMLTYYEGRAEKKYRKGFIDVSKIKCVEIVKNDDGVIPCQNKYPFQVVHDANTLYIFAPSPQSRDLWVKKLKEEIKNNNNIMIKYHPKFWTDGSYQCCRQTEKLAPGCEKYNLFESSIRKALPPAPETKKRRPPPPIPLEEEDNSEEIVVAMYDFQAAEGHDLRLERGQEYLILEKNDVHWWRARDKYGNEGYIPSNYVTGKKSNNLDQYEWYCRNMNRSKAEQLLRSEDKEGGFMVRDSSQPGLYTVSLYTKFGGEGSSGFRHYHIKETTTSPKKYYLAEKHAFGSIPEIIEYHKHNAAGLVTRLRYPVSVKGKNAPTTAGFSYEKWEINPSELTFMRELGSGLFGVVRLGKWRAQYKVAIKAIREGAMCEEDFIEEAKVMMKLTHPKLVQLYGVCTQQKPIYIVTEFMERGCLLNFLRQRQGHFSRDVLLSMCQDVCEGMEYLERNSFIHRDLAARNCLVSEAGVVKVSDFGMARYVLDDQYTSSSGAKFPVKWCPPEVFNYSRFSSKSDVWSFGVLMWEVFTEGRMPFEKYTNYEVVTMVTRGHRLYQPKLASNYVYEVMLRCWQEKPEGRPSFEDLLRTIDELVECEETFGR
To be noted: at 0.1 µM.

Assay [3] deals with T1, Tyrosine-protein kinase Tec (Homo sapiens). To be noted: at 1 µM.
For assay [4], the target named is Angiopoietin-1 receptor (Homo sapiens) (UniProt Q02763). The note with it: at 0.1 µM.
For assay [5] the target is unchanged. The note with it: at 1 µM.
In assay [6] the target is T2, Non-receptor tyrosine-protein kinase TNK1 (Homo sapiens) (UniProt Q13470).
T2 sequence (whole entry): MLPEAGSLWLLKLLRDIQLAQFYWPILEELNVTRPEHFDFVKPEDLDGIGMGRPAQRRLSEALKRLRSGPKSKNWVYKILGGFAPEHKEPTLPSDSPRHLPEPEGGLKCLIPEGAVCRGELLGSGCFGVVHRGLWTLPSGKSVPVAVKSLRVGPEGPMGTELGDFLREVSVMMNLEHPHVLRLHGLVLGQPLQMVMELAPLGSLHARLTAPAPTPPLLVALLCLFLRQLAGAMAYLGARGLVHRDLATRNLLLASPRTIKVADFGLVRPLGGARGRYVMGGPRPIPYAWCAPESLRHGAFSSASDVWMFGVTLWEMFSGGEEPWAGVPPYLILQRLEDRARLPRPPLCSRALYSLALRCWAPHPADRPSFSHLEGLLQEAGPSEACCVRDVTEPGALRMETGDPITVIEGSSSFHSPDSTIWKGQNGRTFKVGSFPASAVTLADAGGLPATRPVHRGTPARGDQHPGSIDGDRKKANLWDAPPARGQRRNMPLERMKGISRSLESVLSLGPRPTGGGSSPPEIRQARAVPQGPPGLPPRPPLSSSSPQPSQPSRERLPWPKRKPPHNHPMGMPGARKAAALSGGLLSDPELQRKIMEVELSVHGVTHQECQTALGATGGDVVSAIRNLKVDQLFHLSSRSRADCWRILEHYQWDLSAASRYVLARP
To be noted: at 0.1 µM.

In assay [7] the target is T2, Non-receptor tyrosine-protein kinase TNK1 (Homo sapiens). The note with it: at 1 µM.
Assay [8] deals with Activated CDC42 kinase 1 (Homo sapiens) (UniProt Q07912). The note with it: at 0.1 µM.
The target is the same in assay [9]. The note with it: at 1 µM.
Assay [10] addresses High affinity nerve growth factor receptor (Homo sapiens) (UniProt P04629). To be noted: at 0.1 µM.
The target is the same in assay [11]. The note with it: at 1 µM.
Assay [12] deals with BDNF/NT-3 growth factors receptor (Homo sapiens) (UniProt Q16620). The note with it: at 0.1 µM.
Assay [13] shares this target. The note with it: at 1 µM.
For assay [14], the target named is NT-3 growth factor receptor (Homo sapiens) (UniProt Q16288). The note with it: at 0.1 µM.
Assay [15] shares this target. The note with it: at 1 µM.
The target in assay [16] is T3, Tyrosine-protein kinase TXK (Homo sapiens) (UniProt P42681).
T3 sequence (whole entry): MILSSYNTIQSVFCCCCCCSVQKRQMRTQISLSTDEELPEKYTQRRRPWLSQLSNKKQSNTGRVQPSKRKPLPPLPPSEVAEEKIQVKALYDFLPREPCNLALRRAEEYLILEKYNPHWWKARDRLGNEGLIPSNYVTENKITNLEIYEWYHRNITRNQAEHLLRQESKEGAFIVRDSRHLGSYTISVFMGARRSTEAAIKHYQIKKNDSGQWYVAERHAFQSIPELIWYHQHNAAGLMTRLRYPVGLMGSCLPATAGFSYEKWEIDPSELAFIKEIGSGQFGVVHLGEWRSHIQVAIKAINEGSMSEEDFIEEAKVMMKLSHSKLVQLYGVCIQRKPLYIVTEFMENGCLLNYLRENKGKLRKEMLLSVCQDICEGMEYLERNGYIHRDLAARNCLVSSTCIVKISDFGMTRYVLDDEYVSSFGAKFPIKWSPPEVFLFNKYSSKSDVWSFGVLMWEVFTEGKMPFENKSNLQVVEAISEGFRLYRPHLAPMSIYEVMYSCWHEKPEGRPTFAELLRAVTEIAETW
To be noted: at 0.1 µM.

Assay [17] has as its target T3, Tyrosine-protein kinase TXK (Homo sapiens). To be noted: at 1 µM.
Assay [18] concerns the target Non-receptor tyrosine-protein kinase TYK2 (Homo sapiens) (UniProt P29597). The note with it: at 0.1 µM.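 Also: each value is a mean of the inhibition readings.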
For assay [19], the target named is T4, Dual specificity protein kinase TTK (Homo sapiens) (UniProt P33981).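 Also: reported figures are mean TTK inhibition at 1 µM.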
T4 sequence (whole entry): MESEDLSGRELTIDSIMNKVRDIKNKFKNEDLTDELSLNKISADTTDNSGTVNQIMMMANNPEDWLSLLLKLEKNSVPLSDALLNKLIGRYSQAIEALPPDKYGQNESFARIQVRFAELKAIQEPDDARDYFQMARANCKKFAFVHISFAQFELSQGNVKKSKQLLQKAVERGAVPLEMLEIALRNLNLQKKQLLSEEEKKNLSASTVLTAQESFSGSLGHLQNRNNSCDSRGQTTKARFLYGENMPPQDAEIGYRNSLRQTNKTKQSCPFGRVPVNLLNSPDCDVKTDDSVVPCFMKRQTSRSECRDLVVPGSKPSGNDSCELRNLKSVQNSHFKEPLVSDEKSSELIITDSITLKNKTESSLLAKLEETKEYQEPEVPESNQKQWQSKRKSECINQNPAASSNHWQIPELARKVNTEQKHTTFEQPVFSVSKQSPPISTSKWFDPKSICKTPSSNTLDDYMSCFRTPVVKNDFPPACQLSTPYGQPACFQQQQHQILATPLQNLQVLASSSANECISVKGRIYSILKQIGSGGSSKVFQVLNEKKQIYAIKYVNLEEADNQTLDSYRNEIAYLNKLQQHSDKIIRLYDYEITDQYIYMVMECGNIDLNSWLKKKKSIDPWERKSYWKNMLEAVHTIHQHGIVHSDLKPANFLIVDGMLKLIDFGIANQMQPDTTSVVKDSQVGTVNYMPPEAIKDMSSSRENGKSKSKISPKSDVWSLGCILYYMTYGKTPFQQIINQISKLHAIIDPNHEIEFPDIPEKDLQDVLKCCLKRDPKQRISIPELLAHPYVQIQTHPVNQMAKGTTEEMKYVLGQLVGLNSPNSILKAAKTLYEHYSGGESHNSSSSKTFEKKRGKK
To be noted: at 1 µM.

For assay [20], the target named is T5, Aurora kinase A (Homo sapiens) (UniProt O14965).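 Also: each reported value is a mean percent inhibition of Aurora-A.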
T5 sequence (whole entry): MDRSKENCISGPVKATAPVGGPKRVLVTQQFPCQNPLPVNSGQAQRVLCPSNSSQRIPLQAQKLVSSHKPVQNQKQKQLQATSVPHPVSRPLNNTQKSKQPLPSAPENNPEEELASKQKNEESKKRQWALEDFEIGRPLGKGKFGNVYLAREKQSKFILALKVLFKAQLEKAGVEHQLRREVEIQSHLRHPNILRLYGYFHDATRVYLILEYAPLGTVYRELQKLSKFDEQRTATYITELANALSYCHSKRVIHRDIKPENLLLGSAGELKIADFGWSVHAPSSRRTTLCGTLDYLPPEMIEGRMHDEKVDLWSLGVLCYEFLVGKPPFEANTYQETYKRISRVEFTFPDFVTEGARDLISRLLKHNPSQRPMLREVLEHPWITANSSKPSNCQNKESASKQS
To be noted: at 0.1 µM.

Sequence of Angiopoietin-1 receptor (Homo sapiens) (Q02763 whole entry): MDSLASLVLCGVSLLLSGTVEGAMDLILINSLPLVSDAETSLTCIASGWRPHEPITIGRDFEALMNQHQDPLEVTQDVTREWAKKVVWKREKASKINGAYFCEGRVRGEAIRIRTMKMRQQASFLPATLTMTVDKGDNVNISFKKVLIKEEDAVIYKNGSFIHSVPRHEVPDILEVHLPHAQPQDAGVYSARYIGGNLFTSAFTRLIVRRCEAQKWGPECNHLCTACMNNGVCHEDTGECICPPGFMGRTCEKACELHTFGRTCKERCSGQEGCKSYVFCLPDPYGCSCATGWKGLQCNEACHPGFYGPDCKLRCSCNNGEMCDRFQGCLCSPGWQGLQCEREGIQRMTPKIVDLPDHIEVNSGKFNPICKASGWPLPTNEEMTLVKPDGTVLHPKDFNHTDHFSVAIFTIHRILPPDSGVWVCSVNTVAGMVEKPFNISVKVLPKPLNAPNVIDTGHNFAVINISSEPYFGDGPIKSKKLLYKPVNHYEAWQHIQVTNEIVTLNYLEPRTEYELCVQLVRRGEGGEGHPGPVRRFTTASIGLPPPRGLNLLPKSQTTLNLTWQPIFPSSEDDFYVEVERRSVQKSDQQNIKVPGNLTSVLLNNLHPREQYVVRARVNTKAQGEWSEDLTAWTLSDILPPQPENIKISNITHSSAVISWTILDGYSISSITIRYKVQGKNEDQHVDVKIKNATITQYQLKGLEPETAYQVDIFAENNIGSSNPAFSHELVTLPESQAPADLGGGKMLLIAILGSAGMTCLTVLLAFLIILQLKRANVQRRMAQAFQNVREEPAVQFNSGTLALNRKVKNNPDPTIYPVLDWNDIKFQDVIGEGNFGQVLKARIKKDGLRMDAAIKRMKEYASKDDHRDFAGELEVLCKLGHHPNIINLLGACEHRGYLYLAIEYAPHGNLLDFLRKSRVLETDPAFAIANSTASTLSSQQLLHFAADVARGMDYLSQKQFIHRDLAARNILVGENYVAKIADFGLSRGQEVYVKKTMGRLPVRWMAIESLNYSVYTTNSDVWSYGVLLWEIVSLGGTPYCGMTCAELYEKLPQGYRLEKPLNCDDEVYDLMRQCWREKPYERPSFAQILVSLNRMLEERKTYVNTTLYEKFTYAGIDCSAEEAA
Sequence of High affinity nerve growth factor receptor (Homo sapiens) (P04629 33-796 limits assumed): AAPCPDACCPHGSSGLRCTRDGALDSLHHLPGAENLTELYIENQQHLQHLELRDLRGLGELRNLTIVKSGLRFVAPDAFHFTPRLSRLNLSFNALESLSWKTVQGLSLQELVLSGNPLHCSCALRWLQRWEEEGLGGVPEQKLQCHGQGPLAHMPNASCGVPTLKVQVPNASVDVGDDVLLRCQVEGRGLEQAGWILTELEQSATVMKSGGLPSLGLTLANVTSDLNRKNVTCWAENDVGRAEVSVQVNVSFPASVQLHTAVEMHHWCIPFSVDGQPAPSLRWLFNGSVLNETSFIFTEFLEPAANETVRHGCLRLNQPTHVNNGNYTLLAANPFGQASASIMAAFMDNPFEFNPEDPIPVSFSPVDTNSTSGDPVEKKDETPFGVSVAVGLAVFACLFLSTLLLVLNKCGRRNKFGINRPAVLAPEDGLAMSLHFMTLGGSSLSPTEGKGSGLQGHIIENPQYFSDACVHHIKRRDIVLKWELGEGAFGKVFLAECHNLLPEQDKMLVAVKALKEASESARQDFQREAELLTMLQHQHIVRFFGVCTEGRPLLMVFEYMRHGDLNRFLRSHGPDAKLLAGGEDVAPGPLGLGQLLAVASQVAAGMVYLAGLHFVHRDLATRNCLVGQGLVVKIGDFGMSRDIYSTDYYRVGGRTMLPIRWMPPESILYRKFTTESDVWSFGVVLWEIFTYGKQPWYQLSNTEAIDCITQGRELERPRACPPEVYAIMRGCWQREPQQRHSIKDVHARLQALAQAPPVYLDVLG
Sequence of Activated CDC42 kinase 1 (Homo sapiens) (Q07912 whole entry, looked up): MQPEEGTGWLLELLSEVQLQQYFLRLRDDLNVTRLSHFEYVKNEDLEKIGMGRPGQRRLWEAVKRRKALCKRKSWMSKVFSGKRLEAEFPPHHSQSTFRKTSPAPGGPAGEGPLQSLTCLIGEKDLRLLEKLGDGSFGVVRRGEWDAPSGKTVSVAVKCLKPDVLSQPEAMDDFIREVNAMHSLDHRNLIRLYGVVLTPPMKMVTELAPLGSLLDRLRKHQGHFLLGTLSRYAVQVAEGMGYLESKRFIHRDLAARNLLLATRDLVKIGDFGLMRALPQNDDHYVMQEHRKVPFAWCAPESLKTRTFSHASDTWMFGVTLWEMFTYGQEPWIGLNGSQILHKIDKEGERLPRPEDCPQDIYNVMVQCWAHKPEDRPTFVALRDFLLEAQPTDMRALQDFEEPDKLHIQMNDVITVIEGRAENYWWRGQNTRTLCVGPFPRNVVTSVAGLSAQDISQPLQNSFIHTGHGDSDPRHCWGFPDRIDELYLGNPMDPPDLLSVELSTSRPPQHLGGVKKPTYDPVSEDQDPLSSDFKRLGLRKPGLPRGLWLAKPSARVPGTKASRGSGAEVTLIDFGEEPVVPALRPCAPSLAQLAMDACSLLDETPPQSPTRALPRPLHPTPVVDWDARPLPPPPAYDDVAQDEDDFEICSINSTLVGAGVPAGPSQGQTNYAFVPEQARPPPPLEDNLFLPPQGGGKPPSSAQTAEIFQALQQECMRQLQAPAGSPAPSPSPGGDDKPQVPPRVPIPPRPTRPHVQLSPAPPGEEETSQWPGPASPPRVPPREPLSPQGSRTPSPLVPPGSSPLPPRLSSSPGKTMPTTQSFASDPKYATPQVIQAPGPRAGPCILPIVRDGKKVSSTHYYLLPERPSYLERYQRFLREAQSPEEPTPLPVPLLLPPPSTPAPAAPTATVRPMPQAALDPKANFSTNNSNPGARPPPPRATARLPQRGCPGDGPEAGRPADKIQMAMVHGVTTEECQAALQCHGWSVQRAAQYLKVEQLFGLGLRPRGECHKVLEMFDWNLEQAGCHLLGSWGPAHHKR
Sequence of BDNF/NT-3 growth factors receptor (Homo sapiens) (Q16620 32-822 limits assumed): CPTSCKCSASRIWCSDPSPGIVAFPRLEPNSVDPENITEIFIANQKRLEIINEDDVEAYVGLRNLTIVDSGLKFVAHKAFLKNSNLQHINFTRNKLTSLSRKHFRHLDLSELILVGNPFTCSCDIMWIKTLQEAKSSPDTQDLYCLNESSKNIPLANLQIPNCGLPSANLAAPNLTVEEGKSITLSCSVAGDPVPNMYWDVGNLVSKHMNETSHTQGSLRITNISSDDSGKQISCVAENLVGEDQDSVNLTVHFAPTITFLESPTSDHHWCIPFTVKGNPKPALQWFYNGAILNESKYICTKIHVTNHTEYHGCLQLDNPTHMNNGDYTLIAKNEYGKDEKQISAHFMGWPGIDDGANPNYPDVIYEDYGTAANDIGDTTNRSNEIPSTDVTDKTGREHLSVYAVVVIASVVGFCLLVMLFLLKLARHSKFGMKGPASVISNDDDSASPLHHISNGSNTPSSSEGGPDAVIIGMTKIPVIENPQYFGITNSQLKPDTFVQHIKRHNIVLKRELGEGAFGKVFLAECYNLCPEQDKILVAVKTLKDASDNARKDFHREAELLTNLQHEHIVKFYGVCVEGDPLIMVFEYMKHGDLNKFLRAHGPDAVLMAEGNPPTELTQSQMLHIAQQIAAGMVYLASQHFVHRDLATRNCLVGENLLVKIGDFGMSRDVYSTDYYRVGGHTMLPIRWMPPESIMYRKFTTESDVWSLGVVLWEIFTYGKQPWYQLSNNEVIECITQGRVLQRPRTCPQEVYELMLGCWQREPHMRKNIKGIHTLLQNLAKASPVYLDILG
Sequence of NT-3 growth factor receptor (Homo sapiens) (Q16288 32-839 limits assumed): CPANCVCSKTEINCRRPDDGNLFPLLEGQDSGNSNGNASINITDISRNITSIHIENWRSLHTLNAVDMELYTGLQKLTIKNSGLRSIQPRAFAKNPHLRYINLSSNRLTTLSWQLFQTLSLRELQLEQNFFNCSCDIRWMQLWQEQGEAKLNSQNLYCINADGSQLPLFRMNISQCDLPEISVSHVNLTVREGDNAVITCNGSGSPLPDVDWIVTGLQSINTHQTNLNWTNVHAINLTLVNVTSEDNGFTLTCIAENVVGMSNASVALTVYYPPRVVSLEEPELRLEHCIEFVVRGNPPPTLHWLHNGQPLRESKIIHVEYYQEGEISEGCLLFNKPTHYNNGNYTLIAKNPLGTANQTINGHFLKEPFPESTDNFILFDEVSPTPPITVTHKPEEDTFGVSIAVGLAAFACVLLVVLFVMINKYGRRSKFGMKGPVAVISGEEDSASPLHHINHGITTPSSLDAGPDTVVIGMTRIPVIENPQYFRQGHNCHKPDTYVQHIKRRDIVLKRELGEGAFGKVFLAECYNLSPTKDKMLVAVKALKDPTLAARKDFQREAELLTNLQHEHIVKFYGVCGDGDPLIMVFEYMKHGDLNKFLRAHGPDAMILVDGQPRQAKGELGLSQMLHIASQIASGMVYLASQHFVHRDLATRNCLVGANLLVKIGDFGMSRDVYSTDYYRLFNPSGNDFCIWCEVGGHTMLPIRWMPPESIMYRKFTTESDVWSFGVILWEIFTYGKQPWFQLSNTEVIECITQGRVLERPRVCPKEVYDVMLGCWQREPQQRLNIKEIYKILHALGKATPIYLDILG

Regarding `NS(=O)(=O)c1ccc(NC=C2C(=O)Nc3ccc4ncsc4c32)cc1`, the inhibition was found to be 3.68% in [1]; 5.73% in [2]; 22.4% in assay [3]; 1.88% in assay [4]; 19.6% in assay [5]; 15.6% in assay [6]. The inhibition came to 53.1% in assay [7]; 1.41% in assay [8]; 9.93% in assay [9]; 15.9% in assay [10]; 68.8% in assay [11]; 31.8% in [12]. Moreover, the inhibition in [13] came to 80.2%; in [14] it was 35.6%; in assay [15] it was 84.6%; in assay [16], 4.55%; in [17] it was 17.2%; in [18], 11%. The inhibition in assay [19] worked out at 75.5%; in assay [20] it was 34.6%.
`COc1ccc(-c2nn3ncccc3c2-c2ccnc(Nc3cccc(C(F)(F)F)c3)n2)cc1`: the inhibition in [1] was -2.11%; in assay [2] it was 1.14%; in assay [3], 4.73%; in assay [4], 2.11%; in [5] it was 9.2%; in [6], 7.47%. Besides, the inhibition in assay [7] stood at 9.47%; in assay [8] it was 0.73%; in [9], 0.85%; in assay [10], 1.79%; in assay [11], 3.94%; in assay [12], 1.95%. Moreover, the inhibition in [13] was 3.32%; in assay [14], 2.64%; in [15] it was 1.56%; in [16], 0.17%; in [17], 3.03%; in assay [18], 0.38%. For the same compound, the inhibition in assay [19] was 6.51%; in assay [20] it was 2.9%.
In the case of `Nc1ccc(C#Cc2cncnc2Nc2ccc(OCc3cccc(F)c3)c(Cl)c2)cc1`, the inhibition in assay [1] was -2.35%; in [2] it was -0.48%; in assay [3], 3.77%; in assay [4] it was 1.84%; in [5], 3.47%; in assay [6], -0.01%. Besides, the inhibition in assay [8] turned out to be 1.62%; in [9] it was 1.81%; in assay [10], 4.31%; in [11], 0.62%; in assay [12], 1.89%; in [13], 1.57%. The inhibition was 2.2% in [14]; 1.81% in [15]; -1.58% in [16]; 2.93% in assay [17]; 0.67% in assay [18]; 6.25% in assay [19]. The inhibition in assay [20] is 2.18%.
